Source: PubChem BioAssay AID588689 (Southern Research Specialized Biocontainment Screening …, 2011)
Among all 340,000 compounds or so, about 1,000 (0.29%) were called active. No stated cut-off is given here; in the data, inconclusive means inhibition above about 29% without an active follow-up result; inactive means below that. Not all results are given here. Measured potencies and affinities stand elsewhere.

Biological target: Genome polyprotein (Dengue virus type 2 (strain 16681-PDK53)) (UniProt P29991)
Experiment: flavivirus cap methylation enzyme inhibition – biochemical, confirmation dose response, primary screen (AID 588689)
Conditions: Dengue-2 NS5 methyltransferase capping enzyme assay, at 25 µM, stronger effect = higher value
[1] = measured here: pilot screen replicate inhibition

Row | SMILES | inhibition | inhibition [1]
1 | Cc1ccc(/C=C/C(=O)C2C(=O)c3ccccc3C2=O)cc1 | 13.3% (inactive) | 
2 | O=C(/C=C/c1ccccc1)C1C(=O)c2ccccc2C1=O | -1.46% (inactive) | 
3 | Cc1ccc(C)c(N2CCN(C(=O)C3CCCN(S(=O)(=O)c4c(C)noc4C)C3)CC2)c1 (stereo not drawn) | -2.75% (inactive) | 
4 | O=C(O)c1ccc(NCCC2=CCCCC2)c([N+](=O)[O-])c1 | 5.44% (inactive) | 
5 | O=C(NCCC1=CCCCC1)c1ccc(Cl)c([N+](=O)[O-])c1 | 0% (inactive) | 
6 | Nc1c(C(=O)N/N=C/c2ccccc2)cnn1-c1ccccc1 | 1.53% (inactive) | 
7 | CC(=O)c1ccc2c(c1)C1C=CCC1C(c1ccc(S(=O)(=O)N3CCOCC3)cc1)N2 (stereo not drawn) | 11.6% (inactive) | 
8 | O=C(O)c1ccc2c(c1)C1C=CCC1C(c1cc3c(cc1Br)OCO3)N2 (stereo not drawn) | 6.19% (inactive) | 
9 | O=C(O)c1ccc(NS(=O)(=O)c2ccc3c(c2)OCCCO3)cc1 | -0.76% (inactive) | 
10 | COC(=O)c1ccc(C2Nc3ccc(/C(C)=N/NC(=O)C(OC)c4ccccc4)cc3C3C=CCC32)cc1 (stereo not drawn) | -4.05% (inactive) | 
11 | COc1cccc(NS(=O)(=O)c2ccc3c(c2)NC(=O)CC(=O)N3)c1 | -10.6% (inactive) | 
12 | COc1ccc(C(=O)N/N=C(\C)c2ccc3c(c2)C2C=CCC2C(c2ccccc2)N3)cc1 (stereo not drawn) | 2.59% (inactive) | 
13 | COc1ccc(NS(=O)(=O)c2ccc(NS(=O)(=O)c3cccc(C(=O)O)c3)cc2)cc1 | 0% (inactive) | 
14 | COc1cccc(NS(=O)(=O)c2ccc3c(c2)CC(=O)N3)c1 | -6.98% (inactive) | 
15 | COc1ccc(CN2C3CCCC2CC(NC(=O)Nc2ccccc2)C3)cc1 (stereo not drawn) | -8.9% (inactive) | 
16 | CCN(CC(=O)Nc1ccc2c(c1)OCCO2)S(=O)(=O)c1ccc(F)cc1 | -12.2% (inactive) | 
17 | CCN(CC)S(=O)(=O)c1ccc(C(=O)NCCOC(=O)c2ccc(F)cc2F)cc1 | 8.01% (inactive) | 
18 | COc1ccccc1NS(=O)(=O)c1ccc2c(c1)OCCO2 | -2.93% (inactive) | 
19 | Cc1ccc(S(=O)(=O)N2CCCCC2)cc1C(=O)NCc1ccc(S(N)(=O)=O)cc1 | 4.65% (inactive) | 
20 | COc1ccc(/C(O)=C2\C(=O)C(=O)N(CC3CCCO3)C2c2cc(OC)ccc2OC)cc1 (stereo not drawn) | -3.45% (inactive) | 
21 | O=C(NCCC1=CCCCC1)c1cnc2n(c1=O)CCS2 | 3.21% (inactive) | 
22 | COc1ccccc1C(=O)NC(=O)COC(=O)Cc1n[nH]c(=O)c2ccccc12 | 3.6% (inactive) | 
23 | COc1ccc(NS(=O)(=O)c2cc([N+](=O)[O-])ccc2N/N=C\c2c(C)[nH]c3ccccc23)cc1 | -20.6% (inactive) | 

Row | SMILES | inhibition | inhibition [1]
24 | COc1ccc(S(=O)(=O)NCc2ccccn2)cc1Br | 2.64% (inactive) | 3.33%
25 | CSC1=C(C#N)C(=O)NC(c2ccc(Cl)cc2)S1 (stereo not drawn) | -3.83% (inactive) | 
26 | N#CC1=C(Nc2ccccc2Cl)SC(c2ccccc2O)NC1=O (stereo not drawn) | -11.1% (inactive) | 
27 | Cc1c([N+](=O)[O-])cc(N2C(=O)C=CC2=O)cc1[N+](=O)[O-] | 8.16% (inactive) | 
28 | Cc1cc(N2C(=O)C=CC2=O)c([N+](=O)[O-])cc1C | -13.6% (inactive) | 
29 | COc1ccc(-c2ccc(NS(=O)(=O)c3ccc([N+](=O)[O-])cc3)cc2)nn1 | 5.43% (inactive) | 
30 | COc1ccc(-n2nc(C(=O)NCC(=O)NCC3CCCO3)c3ccccc3c2=O)cc1 (stereo not drawn) | -4.8% (inactive) | -2.44%
31 | Cc1ccc(C2(C(F)(F)F)NC(=O)N3N=C4CCCCCN4C3=C2C#N)cc1 (stereo not drawn) | 7.4% (inactive) | 
32 | CCc1ccc(/C=C2\SC(=S)N(CCCC(=O)Nc3ccc(C(=O)O)cc3)C2=O)cc1 | 17.8% (inactive) | 
33 | COc1ccc(/C=C2\SC(=S)N(CCCC(=O)Nc3ccccc3C(=O)O)C2=O)cc1OC | -34.8% (inactive) | 
34 | COc1ccc(/C=C2/SC(=S)N(CCCC(=O)Nc3ccccc3C(=O)O)C2=O)cc1 | 12.5% (inactive) | 
35 | Cc1ccc(/C=C2\SC(=S)N(CCCC(=O)Nc3ccccc3C(=O)O)C2=O)cc1 | 15.4% (inactive) | 
36 | COc1ccc(/C=C2\SC(=S)N(CCC(=O)Nc3ccccc3C(=O)O)C2=O)cc1 | -2.62% (inactive) | 
37 | CCOc1ccc(/C=C2/SC(=S)N(CCC(=O)Nc3ccc(C(=O)O)cc3)C2=O)cc1 | -7.39% (inactive) | 
38 | COc1ccc(CNC(=O)COC(=O)C(CCSC)NC(=O)c2ccco2)cc1OC (stereo not drawn) | 0% (inactive) | 
39 | O=C(c1cc(C2CC2)nn1-c1ccccc1)N1CCN(Cc2ccccc2F)CC1 | -3.6% (inactive) | 
40 | Cc1cc(C(=O)COC(=O)c2n[nH]c(=O)c3ccccc23)c(C)n1C(C)C | -4.04% (inactive) | 
41 | CCOc1ccc(N(CC(=O)NC2CCCCC2C)S(=O)(=O)c2c(C)noc2C)cc1 (stereo not drawn) | -4.39% (inactive) | 
42 | O=C1/C(=N\O)Cc2ccccc21 | -5.15% (inactive) | 
43 | O=C1C(=NO)CCCc2ccccc21 | -3.23% (inactive) | 
44 | O=C(O)CC1SC(N/N=C/c2ccc(Br)cc2)NC1=O (stereo not drawn) | 3.06% (inactive) | 
45 | COc1ccc(OC)c(S(=O)(=O)N(C)CC(=O)N2CCCCC2)c1 | -7.78% (inactive) | 
46 | CC(C)C1C(=O)N(Cc2cn(CCC3OCCO3)nn2)CCS(=O)(=O)N1Cc1ccc(-c2ccc(Cl)c(Cl)c2)cc1 (stereo not drawn) | -2.32% (inactive) | 

Row | SMILES | inhibition | inhibition [1]
47 | CN=c1scc(C)n1/N=C/c1cc(Br)c(O)c(Br)c1 | -1.49% (inactive) | 
48 | Cc1c(Br)c(O)c(Br)c(O)c1/C=N/n1c(-c2ccccc2)n[nH]c1=S | 21.5% (inactive) | 
49 | Oc1ccc(/C=N/n2c(-c3ccccc3)n[nH]c2=S)cc1Br | 13.5% (inactive) | 
50 | Oc1c(Br)cc(Br)cc1/C=N/n1c(-c2ccccc2)n[nH]c1=S | -12.7% (inactive) | 
51 | COc1ccccc1N1C(=O)CC(N2CCN(c3ccc(F)cc3)CC2)C1=O (stereo not drawn) | -6.31% (inactive) | 
52 | O=C(CN(Cc1ccccc1Cl)C(=O)c1csnn1)NCc1ccc2c(c1)OCO2 | -1.47% (inactive) | 
53 | Cc1ccc(-c2cn3nc(C)c(C)nc3n2)cc1 | -9.37% (inactive) | 
54 | Cc1nc2nc(-c3ccccc3)cn2nc1C | -1.38% (inactive) | 
55 | COc1ccc(C(=O)N(CC(=O)NC(C)(C)C)c2ccc3c(c2)OCCO3)cc1OC | -3.24% (inactive) | 
56 | Cn1c(-c2ccccc2)cc(=NNS(C)(=O)=O)c2cc(S(=O)(=O)O)ccc21 | 7.43% (inactive) | 
57 | Oc1ccc2ccccc2c1CN1CCCCC1 | -0.78% (inactive) | 
58 | Oc1ccc(CN2CCCCC2)nc1-c1ccccc1 | -3.27% (inactive) | 
59 | c1ccc(-c2ccc(-c3csnn3)cc2)cc1 | 0.69% (inactive) | 
60 | COc1ccc(S(=O)(=O)Nc2ccc(O)c3ccccc23)cc1 | 70.6% (inactive) | 
61 | CCOC(=O)c1ccccc1NS(=O)(=O)c1ccc(OCC)cc1 | -6.45% (inactive) | 
62 | COc1ccc(S(=O)(=O)c2c(C)c(NS(=O)(=O)c3ccccc3)cc(C)c2O)cc1 | -5.22% (inactive) | 
63 | CCOc1ccc(S(=O)(=O)Nc2ccccc2SC)cc1 | 6.41% (inactive) | 
64 | CC1(c2ccc(Cl)cc2)NC(=O)N(CC(=O)NCCC2=CCCCC2)C1=O (stereo not drawn) | -2.9% (inactive) | 
65 | COc1ccc(-n2c(=S)[nH]c3cc(C(=O)Nc4cc(C(N)=O)ccc4OC)ccc3c2=O)c(OC)c1 | -13.4% (inactive) | 
66 | COc1cc(N)c(Cl)cc1C(=O)OCC(=O)NC1CCCC1 | -6.23% (inactive) | 
67 | CC(C)c1ccc(NC2CCCN(C(=O)CN3CCCC3=O)C2)cc1 (stereo not drawn) | -7.87% (inactive) | 
68 | C=CCNC(=S)NNC(=O)c1csc(C)c1CC | 2.43% (inactive) | 
69 | CCOc1ccc(NC(=O)CN(C)C(=O)C2=COCCO2)cc1OCC | -3.6% (inactive) | 

Row | SMILES | inhibition | inhibition [1]
70 | Nc1ccccc1Sc1ccc(C(=O)c2ccccc2C(=O)O)cc1[N+](=O)[O-] | 17.6% (inactive) | 
71 | CC(=O)c1ccc(Sc2ccccc2)c([N+](=O)[O-])c1 | 3.06% (inactive) | 
72 | COc1ccc(C(=O)c2coc(-c3ccccc3C(=O)O)c2C(=O)O)cc1 | 2.56% (inactive) | 
73 | O=C1c2ccccc2C(=O)c2c1oc(C(F)(F)F)c2C(=O)c1ccccc1 | -2.07% (inactive) | 
74 | Cc1ccc(C(=O)c2c[nH]cc2-c2ccccc2)cc1 | -3.21% (inactive) | 
75 | O=C(c1ccccc1)c1coc2c1C(=O)c1ccccc1C2=O | 6.1% (inactive) | 
76 | Cc1oc2c(c1C(=O)c1ccc(Cl)cc1)C(=O)C(=O)c1ccccc1-2 | 28% (inactive) | 
77 | Cc1ccc(C(=O)c2coc3ccc(O)cc23)cc1 | 2.6% (inactive) | 
78 | Cc1ccc(C(=O)c2c(C)oc3c2C(=O)C(=O)c2ccccc2-3)cc1 | 21.1% (inactive) | 
79 | COc1ccc(C(=O)c2c(C(F)(F)F)oc3c2C(=O)c2ccccc2C3=O)cc1 | 9.03% (inactive) | 
80 | CN1CCN(CCCNC(=O)Cn2ncc3c4ccccc4n(C)c3c2=O)CC1 | -0.7% (inactive) | 
81 | CCOc1ccc(C(=O)Nc2cccc(NC(=O)c3cccs3)c2)cc1[N+](=O)[O-] | -6.19% (inactive) | 
82 | COc1cc(OC)cc(C(=O)NCCCNC(=O)c2cccnc2)c1 | -1.78% (inactive) | 
83 | Cc1nc(N2CCOCC2)[nH]c(=O)c1CCC(C)C | -3.29% (inactive) | 
84 | CC(=C\C(=O)O)/C(=C\c1cccc2ccccc12)C(=O)O | -1.16% (inactive) | 
85 | CCn1c(=S)sc2c(=O)n(-c3ccccc3)c(SCC(=O)NCc3ccco3)nc21 | 2.42% (inactive) | 
86 | CN1C[C@H]2CON(C)[C@H]2C[C@H]1c1cccc(-c2ccccc2)c1 | -6.62% (inactive) | -3.38%
87 | COc1ccc(-n2c(-c3ccc(Br)cc3)nc(=S)c3c2CCCC3)cc1 | -4.74% (inactive) | 
88 | CC(C)CCNC(=O)c1ccc(-n2cnc3cccnc32)cc1 | -2.72% (inactive) | 
89 | COc1ccc2cc(CCNC(=O)CCc3ccccc3)c(=O)[nH]c2c1 | 0.89% (inactive) | 
90 | O=C(Nc1ncn[nH]1)c1ccc(S(=O)(=O)N2CCOCC2)cc1 | -3.52% (inactive) | 
